Only some compounds are listed: those with a hit (about 2.2% of all), similar ones and a draw of the others.
Shn3 inh set2 = reduces Shn3 3'UTR luciferase signal in osteoblasts | Clone20 osteoblast Shn3 3'UTR firefly luciferase, 24 h | inhibition, % at 12.5 µM | 360,000 tested, 0.52% active | AID 588674;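 active = mean inhibition of at least 75% with every replicate also reaching 75%; inconclusive = mean inhibition at least 75% but some replicate below; inactive = mean inhibition below 75%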
Calb FLC = affects C. albicans growth with fluconazole; C. albicans CaCi-2 (fluconazole-resistant clinical isolate) + fluconazole, Alamar Blue growth, 48 h; growth inhibition, % (test concentration not listed); 300,000 tested, 0.57% active; AID 1979;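 active = growth inhibition above about 58% in most replicates, limit read from the data, passing the limit was not always enough; inconclusive = exactly half the replicates above a set limit; inactive = most replicates below a set limit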;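 also: all wells also contain fluconazole at 8 µg/ml as a sub-toxic cotreatment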
CSC inhib = blocks cancer stem cells; 300,000 tested, 1.1% active; cancer stem cell-like cells viability, luminescence; inhibition, % at 7.5 µM; in the data active = inhibition above about 75%; inconclusive = no clear call, values can overlap the other calls; tested in HMLE shEcad cells
PfHsp90 yeast 2 = inhibits growth of yeast expressing Plasmodium falciparum Hsp90. AID 504621. inhibition, % at 9.4 µM. S. cerevisiae expressing PfHsp90, BacTiter-Glo ATP, 48 h; yeast lacking PDR1 and PDR3 efflux regulators. 310,000 tested, 0.32% active;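 active = every replicate shows inhibition above about 80%, whatever the replicate mean, limit read from the data; inconclusive = mean inhibition reaches the set limit but some replicate falls short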
Beta apoptosis = beta cell apoptosis inhibition; protection from apoptosis, % (test concentration not listed); INS-1E cytokine-induced death, ATP luminescence, 48 h; percent of positive-control rescue, neutral wells zero; AID 435005; 300,000 tested, 0.8% active;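 active = Every replicate reaches about 75%, or at least half do and their mean reaches it too, limit read from the data; inconclusive = At least half of replicates reach the limit but their mean does not; inactive = Under half of replicates reach the limit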;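 also: higher means more ATP so stronger rescue from cytokine killing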
Each line names hits and unclear results; the compound was inactive in the other large screens.

C=CCNC(=S)Nc1sc2c(c1C(=O)OCC)CC(C)(CC)OC2 (stereo not given)	Calb FLC 97.9
O=C1NN(c2ccc(F)cc2)C(=O)/C1=C/c1cccs1	Calb FLC 101
O=C(CCl)N(O)c1ccc(C=Cc2ccccc2)cc1	none (no result: Calb FLC, CSC inhib, Beta apoptosis)
CCc1nc(N2CCN(C(=O)CCl)CC2)c2c3c(sc2n1)CC(C)CC3 (stereo not given)	none
Cc1cccc(NC(=O)Cc2nc(-c3c[nH]c(C(=O)N4CCCC4)c3)cs2)c1	none (no result: Calb FLC, CSC inhib, PfHsp90 yeast 2, Beta apoptosis)
O=C(O)COc1ccccc1/C=N/NC(=O)CSc1nc2ccccc2n1Cc1ccc(Cl)cc1	none
Fc1ccccc1-c1nnc2ccc3ccccc3n12	none
Cc1cn(CC(=O)NCC(C)c2ccccc2)c(=O)[nH]c1=O (stereo not given)	none (no result: Calb FLC, CSC inhib, Beta apoptosis)
CCOC(=O)C1CCN(C(=O)c2sc3ncnc(N4CCC(C)CC4)c3c2C)CC1	none (no result: Beta apoptosis)
CCN(CC)S(=O)(=O)c1ccc(C(=O)Nc2nnc(COC)o2)cc1	none
CCC(C)Sc1ccc(-c2nc3ccc(C)cn3c2NCc2ccccc2)cc1OC (stereo not given)	Beta apoptosis 97
CCOc1cc(Br)cc(/C=N/NC(=O)c2cccnc2)c1O	Shn3 inh set2 92
Cc1ccc(NC(=S)Nn2cnnc2)c(C)c1	Calb FLC 82.3
COc1ccccc1NC(=O)Nc1nc(CC(=O)N2CCN(c3ccccc3F)CC2)cs1	none (no result: PfHsp90 yeast 2)
CCOC(=O)N1C(=O)[C@@](c2ccc(Cl)cc2)(C(C)C)N1C(=O)OCC	CSC inhib 77.8
O=C(Nc1cc(Sc2ccccn2)cc([N+](=O)[O-])c1)c1cccc(Cl)c1	Calb FLC 113
COc1ccc(-n2c(C)cc(C(=O)CN3C(=O)c4ccccc4C3=O)c2C)cc1	none
CCC(C)(C)c1ccc(OCCCC[n+]2ccccc2)c(C(C)(C)CC)c1	CSC inhib 105, Beta apoptosis 114 (no result: Calb FLC)
CCN1CCN(C(=O)c2ccc(N3CC4CC(C3)c3cccc(=O)n3C4)c([N+](=O)[O-])c2)CC1 (stereo not given)	none
N=C(N)c1ccc(/C=C/c2ccc(C(=N)N)cc2O)cc1	Calb FLC 94.7
O=C1NN(c2ccccc2)C(=O)/C1=C/c1ccc(Sc2cccc3ccccc23)o1	CSC inhib 79
O=C(NCc1ccccc1Br)c1cccc2c1C(=O)c1ccc(N3CCOCC3)cc1S2(=O)=O	Beta apoptosis 87 (no result: Shn3 inh set2, Calb FLC, PfHsp90 yeast 2)
CCn1c(NC(C)=O)nc2ccccc21	none
O=C(CCC1CCCCC1)NCCS(=O)(=O)N1CCN(c2ccccc2)CC1	none (no result: PfHsp90 yeast 2)
CCC(C)Nc1ccc(NC(C)CC)cc1 (stereo not given)	Shn3 inh set2 88.9, CSC inhib 81.5, PfHsp90 yeast 2 active, Beta apoptosis 108.8 (no result: Calb FLC)
Cc1cc(Nc2ccccc2Cl)nc(-c2ccccc2O)n1	none
C=CCc1cc(Cl)ccc1OCCCNC(C)C	none
Cc1nc2ccccc2cc1OCc1ccc(Cl)cc1	Beta apoptosis 109 (no result: CSC inhib)
CN(C)c1ccc(NC(=O)C2C3C=CC(C3)C2C(=O)O)cc1 (stereo not given)	Calb FLC 91.7
COC1=C(Nc2ccc(C)cc2)C(=O)c2ccccc2C1=O	none
CC(C)c1noc2ncc(C(=O)c3cc(Cl)cc(Cl)c3O)cc12	Calb FLC 98.7
O=C(COC(=O)C1CCCCC1)Nc1ccc(S(=O)(=O)N2CCOCC2)cc1	none
O=C(COC(=O)/C=C/c1cccc(F)c1)NC(=O)NCc1ccccc1	none (no result: Calb FLC)
O=C(N=Nc1c(O)n(Cc2ccccc2)c2ccccc12)c1ccc(O)cc1	none
COc1ccc(CCCNC(=O)C2Cc3c(-c4ccc5c(c4)OCO5)ccnc3O2)cc1 (stereo not given)	none (no result: Calb FLC, CSC inhib, PfHsp90 yeast 2, Beta apoptosis)
CC[C@H](C)[C@H]1O[C@]2(CC[C@@H]1C)C[C@@H]1C[C@@H](CC=C(C)[C@@H](O[C@H]3C[C@H](OC)[C@@H](O[C@H]4C[C@H](OC)[C@@H](O)[C@H](C)O4)[C@H](C)O3)[C@@H](C)C=CC=C3CO[C@@H]4[C@H](O)C(C)=C[C@@H](C(=O)O1)[C@]34O)O2	Shn3 inh set2 97.4, CSC inhib 102.9, Beta apoptosis 87.3 (no result: Calb FLC)
Cc1ccc(-c2ccc(OC(=O)c3ccc(=O)[nH]c3)c(C)c2)cc1	CSC inhib 75.8
CCOC(=O)C1CCN(C(=O)c2sc3nc(C)nc(N4CCC(C)CC4)c3c2C)CC1	Shn3 inh set2 88
CCCSCCCNC(=O)c1ccc(NC(=O)C2=CSCCO2)cc1	none
Cc1cccc(NC(=O)CS(=O)CC(=O)Nc2cnc3ccccc3c2)c1C (stereo not given)	none (no result: Beta apoptosis)
CCN=c1scc(-c2ccc3c(c2)NC(=O)CO3)n1N=C1CCCC1	Calb FLC 93
O=C(O)c1ccc(/C=N/NC(=O)c2ccc3c(c2)OCCO3)cc1	none
O=C(Nc1cccc(Cl)c1)c1cc(N=Nc2ccc([N+](=O)[O-])cc2Cl)ccc1O	CSC inhib 128.2
CCCCNC(=O)c1cn(C)c2ccc(S(=O)(=O)N3CC(C)CC(C)C3)cc2c1=O (stereo not given)	none
COC(=O)N/N=C/c1cc(N=Nc2ccccc2Cl)ccc1O	none (no result: CSC inhib)
CCCC(=O)NC(c1ccco1)c1cc(Cl)c2cccnc2c1O (stereo not given)	PfHsp90 yeast 2 105, Beta apoptosis 82
CC(C)C[C@H](CO)N(Cc1ccccc1)S(=O)(=O)N(Cc1ccccc1)[C@@H](CO)CC(C)C	CSC inhib 107.2 (no result: Calb FLC)
O=S(=O)(Nc1nc(-c2sccc2Cl)cs1)c1cc(Cl)ccc1Cl	CSC inhib 118.6
CCCn1c(NCc2ccco2)nc2c1c(=O)n(C)c(=O)n2C	none
S=c1nc[nH]c2c1ncn2C1CCCO1 (stereo not given)	CSC inhib 122
Cc1cc(C)cc(NC(=O)/C=C/c2ccc([N+](=O)[O-])s2)c1	none
COc1cccc(COc2cc3ccccc3nc2C)c1	Calb FLC 100, Beta apoptosis 98
Cc1noc(C)c1COc1ccccc1C(=O)NCCOc1ccccc1	none (no result: Calb FLC, CSC inhib, Beta apoptosis)
CCCCOc1ccc2ccccc2c1C=O	none
COc1cc(/C=C2/C(=O)NN(c3ccc(C)c(Cl)c3)C2=O)cc([N+](=O)[O-])c1O	none
COc1cc(/C=C2/SC(=S)N(CC(=O)O)C2=O)ccc1OC(=O)c1ccco1	none
CCOC(=O)COc1ccc(/C=C/[N+](=O)[O-])c(OCC(=O)OCC)c1	none
CSc1nnc(-c2ccco2)n1-c1ccccc1	Shn3 inh set2 89
COc1ccc(C)cc1Nc1n[n+](-c2ccccc2)c(-c2c(Cl)cccc2Cl)s1	Beta apoptosis 99 (no result: Shn3 inh set2, PfHsp90 yeast 2)
Cc1cc(C)c(C(=O)NC2CCCc3c2cnn3-c2cccc(C)c2C)o1 (stereo not given)	none
COc1ccc(NC(=O)c2nc(S(=O)(=O)Cc3cccc(C)c3)ncc2Cl)c(OC)c1	Shn3 inh set2 97
Cc1ccc(CNC(=O)C2CCCN2C(=O)Nc2ccc(F)cc2)cc1 (stereo not given)	none
COc1ccc(-n2c(-c3ccc(Br)cc3)c[n+]3c2CCCCC3)cc1	Shn3 inh set2 89, Beta apoptosis 111
COc1cnc(-c2ccccn2)nc1Sc1c(Cl)cccc1Cl	none (no result: PfHsp90 yeast 2)
CCCCNc1c(-c2ccc(SC3CCCCC3)cc2)nc2ccccn12	CSC inhib 81.8, Beta apoptosis inconclusive
CCCCC(=O)NC(c1ccc(Cl)cc1)c1ccc2cccnc2c1O (stereo not given)	Shn3 inh set2 86, Calb FLC 97, CSC inhib 153, PfHsp90 yeast 2 114, Beta apoptosis 97
COC(=O)C1=C(C)N(Cc2ccccc2)C(=NCc2cccc(C(F)(F)F)c2)N[C@H]1c1cccc(F)c1	Calb FLC inconclusive, CSC inhib 111, Beta apoptosis 111

Screens: PubChem, Broad Institute
